Screens deposited in PubChem BioAssay by National Center for Advancing Translational Sciences (NCATS).
A selection: hits, their analogues and other compounds. The true share with any hit is near 11%.
G9a block – inhibitors of human histone lysine methyltransferase G9a. Q96KQ7. Potency, µM (titrated, usually from 102 µM), most hits filed as inhibitors. G9a H3K9 monomethylation, AlphaScreen, 2 h. 8.8% of 350,000 active. AID 504332; further: nearly all actives have a fitted effect of over 75% in size
Target sequence (Q96KQ7 913-1193 limits assumed): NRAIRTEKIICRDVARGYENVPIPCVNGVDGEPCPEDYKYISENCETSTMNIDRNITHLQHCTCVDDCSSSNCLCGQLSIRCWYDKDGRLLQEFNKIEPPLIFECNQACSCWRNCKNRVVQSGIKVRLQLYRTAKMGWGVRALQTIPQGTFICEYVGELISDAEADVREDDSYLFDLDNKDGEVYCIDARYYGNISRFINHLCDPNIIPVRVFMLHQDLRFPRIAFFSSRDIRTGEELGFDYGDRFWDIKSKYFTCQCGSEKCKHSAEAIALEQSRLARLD
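Step 1: enzyme (final 20 nM) with compound, 15 min RT. Step 2: substrate peptide 500 nM and SAM 20 uM, 2 h RT. Step 3: anti-H3K9me1 antibody and AlphaScreen beads, 10 min, then plate read.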
JMJD2A Tudor – inhibitors of human JMJD2A Tudor domain; AID 504339; Potency, µM (top dose mostly 114 µM), usual class: inhibitors; 4.4% of 390,000 active; AlphaScreen JMJD2A-Tudor / H3K4me3 peptide binding; further: nearly all actives have a fitted effect of over 50% in size
L3MBTL1 inh – blocks human L3MBTL1 | Q9Y468 | AlphaScreen L3MBTL1–H3K9me1 peptide binding | Potency, µM (titrated, usually from 57.1 µM), actives largely listed as inhibitors | 0.66% of 230,000 active; further: nearly all actives have a fitted effect of over 60% in size
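L3MBTL1 50 nM + b-AHA-H3(1-15)K9me1 75 nM, 30 min RT; compound added, 30 min RT; streptavidin donor/Ni-chelate acceptor beads 10 ug/mL each final, 30 min RT dark; AlphaScreen read.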
BAZ2B inh – inhibitors of human BAZ2B bromodomain | Q9UIF8 | AlphaScreen BAZ2B-H3K14Ac peptide displacement | Potency, µM (top dose mostly 114 µM), most hits filed as inhibitors | 4.4% of 360,000 active | AID 504333; further: nearly all actives have a fitted effect of over 60% in size
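Inhibition is scored as reduced AlphaScreen emission. The BAZ2B/b-H3(5-23)K14Ac complex (50 nM each) in PBS pH 7.4, 0.01% Tween-20 meets compound (up to 110 uM) for 30 min at RT before bead addition.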
HP1b chromo inh – HP1-beta chromodomain-methylated histone interaction inhibition. Potency, µM (doses to about 114 µM), most hits filed as inhibitors. 0.56% of 390,000 active. P83916. AID 540317. AlphaScreen HP1-beta / biotin-H3K9me3 peptide binding; further: nearly all actives have a fitted effect of over 70% in size
Target sequence (P83916 whole entry, looked up): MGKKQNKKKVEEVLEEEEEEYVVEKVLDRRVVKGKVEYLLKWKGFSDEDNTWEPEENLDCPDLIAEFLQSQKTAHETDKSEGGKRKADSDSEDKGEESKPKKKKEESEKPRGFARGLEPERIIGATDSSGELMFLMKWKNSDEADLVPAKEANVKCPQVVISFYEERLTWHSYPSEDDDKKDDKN
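HP1-beta protein (50 nM final) preincubated 30 min at room temperature with biotinylated H3(1-18)K9me3 peptide (50 nM) in PBS pH 7.4, 0.01% Tween-20, then compound added for 30 min. AlphaScreen streptavidin donor/nickel chelate acceptor beads (10 ug/mL final), 30 min dark, luminescence read.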
Each line names hits and unclear results; the compound was inactive in the other large screens. The call rests on the fitted dose curve; in most records, active means well fitted inhibition curve with a large enough effect; inconclusive means small, poorly fitted or top-dose-only effect; inactive means no such curve, though single readings can be large or run the other way.

Brc1csc(/C=N/Nc2nc3ccccc3s2)c1	none
CCn1nc([N+](=O)[O-])c(C(C#N)c2nc3ccccc3n2C)c(Cl)c1=O (stereo unspecified)	G9a block inconclusive, JMJD2A Tudor inconclusive, BAZ2B inh 39.8µM, HP1b chromo inh inconclusive
CC(C)Cn1c(SC(C)C(=O)Nc2ccc(N3CCOCC3)cc2)nc2ccccc21 (stereo unspecified)	G9a block inconclusive, JMJD2A Tudor inconclusive, BAZ2B inh 35µM, HP1b chromo inh inconclusive
CC(=O)N(C)/C=C1\Sc2ccccc2C1=O	none
Cc1ccc(NC(=S)N(CCN2CCCCC2)Cc2ccco2)cc1Cl	G9a block 50.1µM (no result: L3MBTL1 inh)
CC(C)Oc1ccc(CNC(=O)c2ccc(CS(=O)c3cccc(Cl)c3)o2)cc1 (stereo unspecified)	none (no result: L3MBTL1 inh)
CC(=O)c1ccc(NC(=O)COC(=O)Cc2ccsc2)cc1	none (no result: G9a block, BAZ2B inh)
CCCOc1ccc(N2C(=O)CC(N3CCC(C(=O)OCC)CC3)C2=O)cc1 (stereo unspecified)	G9a block 50µM
CCOC(=O)C1CCCN(Cc2ccc(OCC)cc2)C1 (stereo unspecified)	G9a block 8.91µM, JMJD2A Tudor 20µM, BAZ2B inh inconclusive, HP1b chromo inh inconclusive (no result: L3MBTL1 inh)
Cc1ccccc1CC(=O)Nc1sc(C(C)C)cc1C(=O)N1CCOCC1	none (no result: L3MBTL1 inh)
COc1ccc(N2CCN(C3CCCN(Cc4ccc(F)cc4Cl)C3)CC2)cc1 (stereo unspecified)	G9a block 71µM, JMJD2A Tudor inconclusive, BAZ2B inh inconclusive
COc1cc(OC)c2ccc(=O)oc2c1C(CC(=O)N1CCCC(C)C1)c1ccc2c(c1)OCO2 (stereo unspecified)	JMJD2A Tudor inconclusive, BAZ2B inh 50µM (no result: L3MBTL1 inh)
Cn1cc(S(=O)(=O)N2CCOCC2)cc1C(=O)NCc1ccc(Cl)cc1	none
CCCCNC(=O)c1ccc2nc(-c3ccco3)c(-c3ccco3)nc2c1	G9a block 7.9µM, JMJD2A Tudor 25µM, L3MBTL1 inh 32µM, BAZ2B inh 50µM, HP1b chromo inh inconclusive
CCS(=O)(=O)N1CCc2cc(C(=O)NC(C)c3ccccc3)ccc21 (stereo unspecified)	none (no result: L3MBTL1 inh)
COc1ccccc1NC(=O)CSc1ncc2c(n1)-c1ccccc1N(Cc1ccccc1C)S2(=O)=O	none (no result: L3MBTL1 inh)
CCC1(C)Cc2sc3c(=O)[nH]c(=S)[nH]c3c2CO1 (stereo unspecified)	G9a block 3.55µM, BAZ2B inh inconclusive (no result: L3MBTL1 inh)
CCOc1ccc(NC(=O)CCS(=O)(=O)c2cc3c4c(c2)CCN4C(=O)CC3)cc1	none (no result: L3MBTL1 inh)
O=C(Nc1ccc2c(c1)CCCN2C(=O)c1cccs1)c1cccc(C(F)(F)F)c1	none (no result: L3MBTL1 inh)
Cc1ccccc1NC(=O)CSc1nc2c(oc3ccccc32)c(=O)n1Cc1ccco1	none (no result: L3MBTL1 inh)
Cc1ccc(N(C)C(=O)Cn2cnc3onc(-c4ccc(F)cc4)c3c2=O)cc1C	none (no result: L3MBTL1 inh)
Cc1cc(Nc2ccc3ccccc3c2)n2ncnc2n1	G9a block 16µM
Cc1sc2ncnc(N3CCN(Cc4ccccc4)CC3)c2c1-c1ccccc1	JMJD2A Tudor inconclusive, BAZ2B inh 32µM, HP1b chromo inh inconclusive (no result: L3MBTL1 inh)
CCOC(=O)COc1cc(-n2c(=S)[nH]c3cc(OC)c(OC)cc3c2=O)c(Cl)cc1Cl	JMJD2A Tudor inconclusive, L3MBTL1 inh 0.71µM
CCC(C)NC(=O)c1ccc(Cn2c(=O)c3cccn3c3cccnc32)cc1 (stereo unspecified)	none (no result: L3MBTL1 inh)
CCOc1ccc(NC(=O)Cn2c(=O)n(Cc3ccc(C(=O)NCc4ccc(C)cc4)cc3)c(=O)c3ccccc32)cc1	BAZ2B inh inconclusive (no result: L3MBTL1 inh)
Clc1ccccc1CSc1nnc(-c2ccncc2)o1	none
CCOC(=O)CCCCC(=O)c1[nH]c(=O)[nH]c1CSc1nc(-c2ccccc2)c(C#N)c(=O)[nH]1	G9a block inconclusive, JMJD2A Tudor inconclusive, BAZ2B inh 35µM
COCc1cc(CN2CCCC(C(=O)Nc3ccc(-c4ccco4)cc3)C2)ccc1OC (stereo unspecified)	G9a block 8.9µM, JMJD2A Tudor inconclusive, BAZ2B inh inconclusive, HP1b chromo inh inconclusive (no result: L3MBTL1 inh)
COc1ccc(CCNCC(=O)Nc2c(C)cc(C)cc2C)cc1OC	none (no result: G9a block)
CCc1nnc(NC(=O)c2ccc(Cl)nc2)s1	G9a block inconclusive
Cc1nn(CC(=O)NCc2ccc(OC(C)C)cc2)c(=O)c2c(C)n(-c3ccc(Cl)cc3)nc12	none (no result: L3MBTL1 inh)
CCCCN(C)S(=O)(=O)c1ccc(C(=O)Nc2nnc(CSC)o2)cc1	JMJD2A Tudor 79.4µM, BAZ2B inh inconclusive (no result: G9a block)
O=S(=O)(Nc1nc(-c2sccc2Cl)cs1)c1cc(Cl)ccc1Cl	G9a block inconclusive, JMJD2A Tudor 50µM, BAZ2B inh 50µM, HP1b chromo inh inconclusive
NC(=O)c1ccc[n+]([C@H]2O[C@@H](COP(=O)([O-])OP(=O)(O)OC[C@H]3O[C@@H](n4cnc5c(N)ncnc54)[C@H](O)[C@@H]3O)[C@H](O)[C@@H]2O)c1	JMJD2A Tudor 79.4µM, BAZ2B inh 35.5µM
